Screening data (PubChem BioAssay)
HT1080 IDH1KD tx = toxicity to HT-1080 IDH1 knockdown cells (counter line) | Potency, µM (highest dose often 46.1 µM), for inactives: at the highest dose activity, negative = toxicity, usual class: cytotoxic | AID 686971 | hit rate 2% among 360,000 | HT-1080 IDH1 knockdown viability, ATP luminescence, 48 h;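 further: potency means the concentration at half of the fitted maximal effect; 0% = DMSO wells and -100% = cell-free medium wells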
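Assay cells: HT-1080 with IDH1 knockdown, 750 per well, RPMI/5% FBS. Exposure: 48 h at 37 °C following 2 h pre-incubation. Read: CellTiter-Glo luminescence; fitted concentration-response, curve class assigned.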
TDP1 cell CPT = DT40-hTDP1 cell growth loss with CPT | chicken DT40 Tdp1-/-;hTDP1 cells + 20 nM CPT, ATP luminescence, 48 h | Potency, µM (top dose mostly 46.2 µM), for inactives: at the top dose activity change, negative = growth inhibition, most hits filed as inhibitors | hit rate 12% among 420,000 | AID 686979; further: potency means the concentration at half of the fitted maximal effect; nearly all actives have a fitted effect of over 55% in size
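Cell growth measured by CellTiter-Glo luminescence after a minimum 48 h, 37 C compound exposure with 20 nM CPT in Tdp1-knockout DT40 cells stably expressing hTDP1, seeded 400/well; qHTS titration format.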
TDP1 cell noCPT = qHTS for Inhibitors of human tyrosyl-DNA phosphodiesterase 1 (TDP1): qHTS in cells in absence of CPT; hit rate 15% among 420,000; DT40 Tdp1-/- hTDP1 cells, no CPT, ATP luminescence, 48 h; Potency, µM (doses to about 46.2 µM), for inactives: at the highest dose activity change, negative = growth inhibition, actives largely listed as inhibitors; AID 686978, 2013; further: potency means the concentration at half of the fitted maximal effect; nearly all actives have a fitted effect of over 55% in size
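Readout: luminescence from CellTiter-Glo after 30 min in the dark at RT. Cells: DT40 Tdp1-/- with stable hTDP1, 400/well. Exposure: compounds alone, ≥48 hr, 37 °C.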
ALOX12 inh = blocks human arachidonate 12S-lipoxygenase; purified 12hLO, xylenol orange hydroperoxide absorbance; Potency, µM (titrated, usually from 108 µM), for inactives: at the highest dose activity change, negative = inhibition, hits mostly inhibitors; hit rate 1.1% among 580,000; AID 1671190; further: potency means the concentration at half of the fitted maximal effect
Target sequence (P18054 whole entry, looked up): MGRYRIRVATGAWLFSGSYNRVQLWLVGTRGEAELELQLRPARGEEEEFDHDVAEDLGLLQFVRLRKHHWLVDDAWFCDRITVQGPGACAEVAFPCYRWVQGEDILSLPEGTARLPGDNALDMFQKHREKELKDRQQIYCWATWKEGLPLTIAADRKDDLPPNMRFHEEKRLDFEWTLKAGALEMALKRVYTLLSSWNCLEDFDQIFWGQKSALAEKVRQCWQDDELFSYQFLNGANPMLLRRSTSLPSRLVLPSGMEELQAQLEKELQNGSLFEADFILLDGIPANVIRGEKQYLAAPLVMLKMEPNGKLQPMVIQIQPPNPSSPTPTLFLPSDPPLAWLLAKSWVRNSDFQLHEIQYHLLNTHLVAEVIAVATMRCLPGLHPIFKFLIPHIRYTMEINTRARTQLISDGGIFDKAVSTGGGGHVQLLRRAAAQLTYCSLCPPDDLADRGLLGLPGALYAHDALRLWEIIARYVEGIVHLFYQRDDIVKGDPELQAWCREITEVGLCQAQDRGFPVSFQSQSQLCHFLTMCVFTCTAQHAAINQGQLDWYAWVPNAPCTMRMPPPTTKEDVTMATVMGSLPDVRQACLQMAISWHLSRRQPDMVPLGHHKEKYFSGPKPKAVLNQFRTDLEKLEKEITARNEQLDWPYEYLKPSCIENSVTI
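Hydroperoxide product was detected by ferrous iron/xylenol orange as the 573 to 405 nm absorbance ratio. Arachidonic acid at 40 uM (final) was turned over for 30 min at room temperature by 150 nM human 12hLO, pH 7.0 Hepes buffer, after 15 min compound preincubation.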
IL-1B inflam inh = blocks inflammasome-driven IL-1 beta release; THP-1 LPS/ATP IL-1B secretion, AlphaLISA, 16 h; stronger effect = lower value; activity change, % at 57.5 µM; hit rate 4.7% among 360,000; in the data active means activity change below about -50%; inconclusive means mostly about -30% to -49%
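Secreted IL-1B measured by AlphaLISA bead assay after 16 h compound exposure of THP-1 cells; compounds (final up to 57.5 uM) added 1 h before LPS (250 ng/mL) and ATP (1.25 mM) stimulation; lower signal means less secretion.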
HT1080NT lethal = kills 2HG-producing HT-1080-NT fibrosarcoma cells | HT-1080-NT fibrosarcoma viability, CellTiter-Glo ATP luminescence, 48 h | Potency, µM (highest dose often 46.1 µM), without a hit: at the highest dose activity, negative = less viability, actives largely listed as cytotoxic | hit rate 1.6% among 360,000 | AID 686970;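 further: NT is the 2HG producing partner of a matched IDH1 knockdown line; potency means the concentration at half of the fitted maximal effect; 0% = DMSO-treated cells and -100% = media-only wells without cells; nearly all actives have a fitted effect of over 55% in size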
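HT-1080-NT; 750 cells/well; 5% FBS RPMI; 48 h compound, 37 degrees C; CellTiter-Glo luminescence; curve fitting and curve-class assignment.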
* marks the source's active call; other numbers are inactive results; ? = inconclusive; / = not tested or not shown; ! = repeats disagree; [ ] = dose if it differs, or a comment. The sample as a whole holds a higher share of hits than the screen did. Unless noted, the call rests on the fitted dose curve; in most records, active means well fitted curve in the direction sought with a large enough effect; inconclusive means small, poorly fitted or top-dose-only effect, or another doubt; inactive means no such curve, though single readings can be large; an effect the other way counts as inactive or inconclusive. Unless noted, on the % scale 0 is the no-effect control and ±100 the full control effect.

SMILES | HT1080 IDH1KD tx | TDP1 cell CPT | TDP1 cell noCPT | ALOX12 inh | IL-1B inflam inh | HT1080NT lethal
COCCN(CCOC)Cc1cc(=O)oc2cc(OC)ccc12 | -0.2% | 15.7% | ? | ? | 1.6 | 27.0%
Cn1c(CN2CCCCC2)nc2cc(NC(=O)COc3ccccc3)ccc21 | / | / | / | 6.1% | / | /
CCCN(CCC)S(=O)(=O)c1ccc(C(=O)Nc2cccc(-c3nc4ccccc4[nH]3)c2)cc1 | / | 4.61µM* | 4.61µM* | -20.2% | / | /
O=C(c1ccco1)N1CCN(C(=O)C2CCN(C(=O)c3cccs3)CC2)CC1 | / | / | / | -0.6% | / | /
O=S(=O)(Nc1ccc(C(O)(C(F)(F)F)C(F)(F)F)cc1)c1cccc2cccnc12 | ? | 16.4µM* | 23.1µM* | ? | -11.9 | ?
Cc1ccsc1CN1CCC(CO)(CN2CCCC2)CC1 | / | / | / | 34.1% | / | /
CC(C)COc1cccc(C(=O)Nc2ccc(N3CCOCC3)cc2N2CCOCC2)c1 | 5.9% | ? | 13µM* | -20.4% | -26.7 | 10.0%
COCCNC(=S)N1CCc2cc(OC)c(OC)cc2C1COc1cc(C)cc(C)c1 (configuration not stated) | -24.3% | 25.9µM* | ? | ? | ? | -16.4%
CCN(CC(=O)Nc1ccc(NC(C)=O)cc1)C(=O)C1(c2ccccc2)CC1 | 12.9% | 14.8% | 3.0% | 39.0% | -5.8 | 5.1%
CCOC(=O)c1ccc(NC(=O)Nc2nc3ccccc3s2)cc1 | 2.4% | ? | ? | -6.4% | -10.2 | -2.5%
COc1ccc(OCC(O)CNC2CCCC2)cc1 (configuration not stated) | -1.9% | -10.5% | ? | -26.1% | -17.5 | -1.4%
CCCc1nc2ccccc2n1CC(O)COc1ccc(C(=O)OC)cc1 (configuration not stated) | / | 11.6µM* | 20.6µM* | 1.1% | / | /
CCN1/C(=C\C=C2\C(=O)N(c3ccccc3)C(=S)N2C)Sc2ccccc21 | 18.7% | ? | 10.3µM* | ? | -2.5 | -3.4%
O=C(c1ccco1)N1CCC2(CCCN(c3ccncc3)C2)CC1 | / | -10.4% | -27.9% | -0.5%[57.4 µM] | / | /
COc1ccc(CC(=O)N2CCc3cc(OC)c(OC)cc3C2COc2ccc(F)cc2)cc1 (configuration not stated) | / | 13µM* | 16.4µM* | 4.2% | / | /
CC(C)c1ccc(NC(=O)C(Sc2ccccc2)c2ccccc2)cc1 (configuration not stated) | / | / | / | -19.8% | / | /
Cc1cc(C)cc(NC(=O)CSc2nc3c(c(=O)[nH]2)CN(Cc2ccc(F)cc2)CC3)c1 | 1.7% | -0.4% | -13.0% | 0.2% | 5.2 | -0.8%
Cc1noc(C)c1C(=O)NCC1Cn2cccc2CN1C (configuration not stated) | / | / | / | 53.3% | / | /
CCc1nc2ccc(C(=O)NC3CCC(C)CC3)cc2nc1CC (configuration not stated) | 7.2% | ? | -19.9% | 6.0% | -3.3 | 10.0%
COC(=O)c1[nH]c(=O)c2ccccc2c1O | 17.8% | 2.59µM* | 0.4% | / | -1.3 | 20.0%
CCCCc1nn2c(=O)cc(CN3CCN(c4ncccn4)CC3)nc2s1 | / | / | / | -3.5% | / | /
